Assay results reported in PubChem BioAssay (NCI).
“And” between values parts separate entries of the source, which are not always exact repeats. Equal values may be shown once. About 79,000 compounds went through this panel and 15% of them were active in at least one assay; those are over-represented in the sample as a whole. The source made the active and inactive calls. Cut-off read from the data, not from the text of the source: active = growth inhibition above about 70%; inactive = the rest.

Assays:
[1] = NCI Yeast Anticancer Drug Screen. Data for the rad50 strain (AID 155);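 note: 0% = growth of vehicle-only cultures of the same strain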; conditions: S. cerevisiae rad50 strain growth inhibition, active compounds read high
Outline: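 Cells are treated with compound, grown, and their growth is then scored against vehicle-only cultures of the same repair-deficient yeast strain.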

[2] = NCI Yeast Anticancer Drug Screen. Data for the mec2-1 strain (AID 157); conditions: S. cerevisiae mec2-1 strain, active compounds read high
Outline: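 Strain: mec2-1 (DNA repair/cell cycle alteration). Compound exposure, then growth measured; inhibition expressed relative to vehicle.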

[3] = NCI Yeast Anticancer Drug Screen. Data for the sgs1 mgt1 strain (AID 161);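 note: 0% = growth of cultures given vehicle only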; conditions: S. cerevisiae sgs1 mgt1 strain, active compounds read high
Outline: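 Inhibition of yeast growth, normalised to vehicle-treated controls, is reported for a strain bearing genetic alterations in DNA damage repair.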

[4] = NCI Yeast Anticancer Drug Screen. Data for the cln2 rad14 strain (AID 165);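 note: 0% = growth equal to vehicle treated cultures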; conditions: S. cerevisiae cln2 rad14 strain, active compounds read high
Outline: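 Compounds are applied to the cln2 rad14 yeast strain, and growth is then compared with that of vehicle-treated cultures to give inhibition.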

[5] = NCI Yeast Anticancer Drug Screen. Data for the bub3 strain (AID 167); conditions: S. cerevisiae bub3 mutant strain, active compounds read high
Outline: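 Part of a panel of yeast mutants defective in DNA damage repair or cell cycle regulation. Each strain is grown with compound, and inhibition is calculated relative to solvent-treated cultures.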

[6] = NCI Yeast Anticancer Drug Screen. Data for the mlh1 rad18 strain (AID 175); conditions: S. cerevisiae mlh1 rad18 strain growth inhibition, active compounds read high
Outline: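 Read-out is yeast growth inhibition, calculated against vehicle-only controls. The compound was applied to a strain engineered with DNA damage repair alterations.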

[7] = at 5.0 µM (retest, dose inferred, filed as 0.5)
[8] = at 50.0 µM (retest, dose inferred, filed as 5.0)

Measured: growth inhibition

Cc1ccccc1OCc1cccc(Cl)c1
inactive: [1]; [7] 8% | [1]; [8] 23% | [2]; [7] -1% | [2]; [8] 4% | [3]; [7] 4% | [3]; [8] 43% | [4]; [7] 9% | [4]; [8] -10% | [5]; [7] 4% | [5]; [8] 17% | [6]; [7] -5% | [6]; [8] 6%

Cc1cc(=O)oc2cc(O)cc(O)c12
inactive: [1]; [7] 0% | [1]; [8] -1% | [1]; at 50.0 µM 16.5% | [2]; [7] -4% | [2]; [8] -2% | [2]; at 50.0 µM -8.95% | [4]; [7] 0% | [4]; [8] -11% | [4]; at 50.0 µM -18.6% | [5]; [7] -3% | [5]; [8] 6% | [5]; at 50.0 µM -14.7% | [6]; [7] -5% | [6]; [8] 1% | [6]; at 50.0 µM 6.8%

COC(=O)c1ccc(Cl)c(NN)c1
active: [1]; at 50.0 µM 90.4% | [2]; at 50.0 µM 92.8% | [3]; [7] 86% | [3]; [8] 98% | [4]; [8] 99% | [5]; [7] 93% | [5]; [8] 99% | [6]; at 50.0 µM 88.7%
inactive: [1]; [7] 49% | [1]; [8] 66% | [2]; [7] 29% | [2]; [8] 59% | [4]; [7] 61% | [6]; [7] 38% | [6]; [8] 42%

CCC(CC)(c1ccccc1)C(O)c1ccccc1 (configuration not stated)
inactive: [1]; [7] 11% | [2]; [7] -1% | [3]; [7] 6% | [4]; [7] 7% | [5]; [7] 6%
active: [1]; [8] 94% | [2]; [8] 98% | [3]; [8] 98% | [4]; [8] 95% | [5]; [8] 94%

O=C1C=CC(=O)c2c(O)c(CO)c(CO)c(O)c21
active: [1]; [8] 95% | [1]; at 50.0 µM 75.4% | [2]; [8] 96% | [2]; at 50.0 µM 84.4% | [4]; [8] 84% | [6]; [8] 96%
inactive: [1]; [7] 28% | [2]; [7] 27% | [4]; [7] 24% | [4]; at 50.0 µM 15.5% | [6]; [7] 30%

O=C(/C=C/c1ccccc1)c1ccccc1O
active: [1]; [8] 78% | [1]; at 50.0 µM 98.5% | [2]; at 50.0 µM 99.2% | [5]; [8] 80% | [6]; [8] 78%
inactive: [1]; [7] 9% | [2]; [7] 4% | [2]; [8] 49% | [4]; [7] 2% | [4]; [8] 40% | [4]; at 50.0 µM 53.6% | [5]; [7] 1% | [5]; at 50.0 µM 49.1% | [6]; [7] 1% | [6]; at 50.0 µM 45.6%

O=C1C=CC2C3C(=O)N(c4ccccc4)C(=O)C3C1N2Cc1ccccc1 (configuration not stated)
active: [3]; [8] 70% | [5]; [8] 78% | [6]; [8] 79%
inactive: [1]; [7] 18% | [1]; [8] 48% | [2]; [7] 18% | [2]; [8] 58% | [3]; [7] 50% | [3]; at 50.0 µM 69.2% | [4]; [7] 21% | [4]; [8] 56% | [4]; at 50.0 µM 43.2% | [5]; [7] 24% | [5]; at 50.0 µM 61.9% | [6]; [7] 51%

OCCNC(c1ccc(Cl)cc1)C(O)c1ccc(Cl)cc1 (configuration not stated)
active: [3]; [8] 77%
inactive: [1]; [7] 5% | [1]; [8] 62% | [2]; [7] -3% | [2]; [8] 13% | [3]; [7] 0% | [4]; [7] 11% | [4]; [8] 8% | [5]; [7] 6% | [5]; [8] 55%

Cc1ccc(-c2c(C#N)c(-c3ccc(C)cc3)n(NS(=O)(=O)c3ccccc3)c(=O)c2C#N)cc1
active: [1]; [8] 84% | [2]; [8] 94% | [3]; [8] 94% | [4]; [8] 93% | [5]; [8] 95% | [6]; [8] 85%
inactive: [1]; [7] 30% | [2]; [7] 38% | [3]; [7] 29% | [4]; [7] 53% | [5]; [7] 52% | [6]; [7] 33%

CCOC(=O)C(=Cc1ccco1)C(=O)OCC
inactive: [1]; at 50.0 µM 38.5% and 10.2% | [2]; at 50.0 µM 37.1% and -24.6% | [3]; at 50.0 µM 7.75% and -0.5% | [4]; at 50.0 µM 23.8% and 8.8% | [5]; at 50.0 µM -4.65% and -9.25% | [6]; at 50.0 µM 19.8% and -19.1%

O=C(CO)NCCO
inactive: [1]; [7] 1% | [1]; [8] 0% | [2]; [7] 3% | [2]; [8] 5% | [3]; [7] -2% | [3]; [8] 2% | [4]; [7] 5% | [4]; [8] -2% | [5]; [7] 5% | [5]; [8] -5% | [6]; [7] 0% | [6]; [8] 2%

CCC(=O)c1ccc([N+](=O)[O-])o1
inactive: [1]; [7] 12% | [2]; [7] 5% | [3]; [7] 13% | [4]; [7] -6% | [5]; [7] 13% | [6]; [7] 3%
active: [1]; [8] 97% | [2]; [8] 99% | [3]; [8] 100% | [4]; [8] 99% | [5]; [8] 100% | [6]; [8] 98%

CC1C2c3ccccc3C(c3ccccc32)C1CO (configuration not stated)
active: [1]; [8] 88% | [3]; [8] 77% | [4]; [8] 71% | [5]; [8] 74% | [6]; [8] 80%
inactive: [1]; [7] 11% | [2]; [7] 1% | [2]; [8] 61% | [3]; [7] 6% | [4]; [7] 4% | [5]; [7] -4% | [6]; [7] -44%

O=C(NC(=O)c1cn(C2OC(CO)C(O)C2O)c(=O)[nH]c1=O)OCc1ccccc1 (configuration not stated)
inactive: [1]; at 50.0 µM -3.55% and -14.8% | [2]; at 50.0 µM -4.8% and 23.7% | [3]; at 50.0 µM -25.6% and -8.85% | [4]; at 50.0 µM 11.1% and 20.3% | [5]; at 50.0 µM -19.6% and -17.8%
